Inconclusive results are not listed. Active and inactive are the calls of the source. Calls come from the whole dose curve; as a rule, active = well fitted inhibition curve with a large enough effect; inconclusive = small, poorly fitted or top-dose-only effect; inactive = flat fitted curve, though single readings scatter.
Tested on: CRL-7250
Assay: Cytotoxic Profiling of Annotated Libraries Using Quantitative High-Throughput Screening (AID 1296008); note: nearly all actives have a fitted effect of over 60% in size
Settings: Five cell lines viability, CellTiter-Glo ATP luminescence, 48-72 h; max response: stronger effect = lower value
Procedure, shortened: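 Compounds were pin-transferred onto cells and incubated 48 or 72 hr at 37 degree Celsius, 95% humidity. CellTiter-Glo was added, plates sat 10 min at room temperature, then ATP-coupled luminescence was imaged as the viability read-out.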
% is set by controls: 0 for no effect and ±100 for the full control effect; potency is the fitted concentration of half-maximal effect.

Structure (SMILES) | max response | Potency | outcome
Cc1[nH]c2ccccc2c1CCNC(=O)c1ccccc1F | -5.45% (inactive) |  | 
C[C@@H]1O[C@@H](OC[C@H]2O[C@@H](OC(CCCCc3ccc(O)cc3)CCc3ccc(O)cc3)[C@H](O)[C@@H](O)[C@@H]2O)[C@H](O)[C@H](O)[C@H]1O (some centres not stated) | 3.8% (inactive) |  | 
CC1=CCC(C(C)(C)O[C@@H]2O[C@H](CO[C@@H]3O[C@@H](C)[C@H](O)[C@@H](O)[C@H]3O)[C@@H](O)[C@H](O)[C@H]2O)CC1 (some centres not stated) | -8.36% (inactive) |  | 
C=CC(C)(O)CC[C@H]1C(=C)CCC2[C@](C)(C(=O)O)CCC[C@@]21C (some centres not stated) | 2.31% (inactive) |  | 
CCCCc1nc2cc(/C=C/C(=O)NO)ccc2n1CCN(CC)CC |  | 5.8 µM (active) | 
CCOc1ccc2nc(SCCN3CCOCC3)[nH]c2c1 | -3.31% (inactive) |  | 
CC(C)C(CO)Nc1nc(Nc2ccc(C(=O)O)c(Cl)c2)c2ncn(C(C)C)c2n1 (configuration not stated) |  |  | inactive
C[C@@H]1O[C@@H](O[C@H]2[C@H](O)[C@@H](O)[C@H](OC3CCC4(C)C5CCC(C)(C(CO)OC6OC(CO)C(O)C(O)C6O)CC5=CCC4C3(C)C)O[C@@H]2CO)[C@H](O)[C@H](O)[C@H]1O (some centres not stated) | 2.65% (inactive) |  | 
Cc1ccc(NC(=O)C(=O)NC2CC(C)(C)NC(C)(C)C2)cc1 |  |  | inactive
N#Cc1cnc2cnc(NCc3cccnc3)cc2c1Nc1ccc(F)c(Cl)c1 |  | 5.17 µM (active) | 
C[C@@H]1[C@H]2[C@H](O[C@@H]3O[C@H](CO)[C@@H](O)[C@H](O)[C@H]3O)OC=C(C(=O)O)[C@H]2C[C@@H]1O |  |  | inactive
CC1(C)CCCC2(C)C(C(=O)O)=CCC12 (configuration not stated) | -16.1% (inactive) |  | 
C/C=C/c1ccc2c(c1)[C@@H](C)[C@H](c1ccc(O)cc1)O2 | -3.63% (inactive) |  | 
COc1nc2sc(C(=O)NC3CC3)c(N)c2c(C)c1Cl | -8.27% (inactive) |  | 
Cc1cn(C2C=CC(CO)O2)c(=O)[nH]c1=O (configuration not stated) | -8.63% (inactive) |  | 
COc1ccc(CNC(=O)c2cc(-c3cncc(C)c3)ncc2-c2nccs2)nc1OC |  |  | inactive
CC(C)=CCC/C(C)=C/CCC1(C)Oc2c(c(O)cc3c2CN(C(CCC(=O)O)C(=O)O)C3=O)CC1O (configuration not stated) | -8.75% (inactive) |  | 
CC(=O)OC[C@H]1O[C@H](O[C@]2(CO)O[C@H](CO)[C@@H](OC(=O)/C=C/c3ccccc3)[C@@H]2O)[C@H](O)[C@@H](O)[C@@H]1O | -26.1% (inactive) |  | 
FC(F)(F)c1cc(-c2ncn(/C=C\c3nnco3)n2)cc(C(F)(F)F)c1 | -13.3% (inactive) |  | 
CNC(=O)c1ccccc1Nc1nc(Nc2ccc3c(c2OC)CCCC(N2CCN(CCO)CC2)C3)ncc1Cl (configuration not stated) |  | 7.31 µM (active) | 
C[C@@H]1O[C@@H](O[C@@H]2[C@@H](O[C@@H]3O[C@@H](C)[C@H](O[C@@H]4OC[C@H](O)[C@H](O[C@@H]5OC[C@@H](O)[C@H](O)[C@H]5O)[C@H]4O)[C@@H](O[C@@H]4OC[C@](O)(CO)[C@H]4O)[C@H]3O)[C@H](OC(=O)[C@]34CCC(C)(C)C[C@H]3C3=CCC5[C@@]6(C)C[C@H](O)[C@H](O[C@@H]7O[C@H](CO[C@@H]8OC[C@H](O)[C@H](O)[C@H]8O)[C@@H](O)[C@H](O)[C@H]7O)C(C)(C)C6CC[C@@]5(C)[C@]3(C)C[C@H]4O)OC[C@H]2O)[C@H](O)[C@H](O)[C@H]1O (some centres not stated) |  |  | inactive
CC(C)=CCC/C(C)=C/CO[C@@H]1O[C@H](CO)[C@@H](OC(=O)/C=C/c2ccc(O)cc2)[C@H](O[C@@H]2O[C@@H](C)[C@H](O)[C@@H](O)[C@H]2O)[C@H]1O | 0.478% (inactive) |  | 
OC1CCC(Nc2ncc3nc(Nc4c(F)cc(F)cc4F)n([C@H]4CCOC4)c3n2)CC1 (some centres not stated) | -2.71% (inactive) |  | 
CNC(=O)c1ccccc1Nc1nc(Nc2ccc(N3CCNCC3)cc2)ncc1Cl |  | 0.092 µM (active) | 
C[C@@H]1O[C@@H](O[C@H]2[C@@H](OC(=O)[C@]34CCC(C)(C)CC3C3=CCC5[C@@]6(C)C[C@H](O)[C@H](O[C@@H]7O[C@H](C(=O)O)[C@@H](O)[C@H](O)[C@H]7O)[C@@](C)(C(=O)O)C6CC[C@@]5(C)[C@]3(C)CC4)OC[C@H](O)[C@@H]2O)[C@H](O)[C@H](O)[C@H]1O[C@@H]1OC[C@@H](O)[C@H](O)[C@H]1O (some centres not stated) | -0.804% (inactive) |  | 
C=C(C(=O)O)[C@H]1C[C@]2(C)[C@@H](O)CC[C@]23O[C@H]1C[C@@H]3C | -8.76% (inactive) |  | 
CC1OC(OC2C(C)OC(OC3C(OC(=O)C45CCC(C)(C)CC4C4=CCC6C7(C)CCC(OC8OC(C(=O)O)C(O)C(O)C8OC8OC(CO)C(O)C(OC9OC(C)C(O)C(O)C9O)C8O)C(C)(CO)C7CCC6(C)C4(C)CC5)OC(CO)C(O)C3O)C(O)C2O)C(O)C(O)C1O (configuration not stated) | 3.83% (inactive) |  | 

Source: PubChem BioAssay (NCATS)
